Among all 2,400 compounds or so, about 750 (31%) were called active. This is one part of the list. A number with no mark means an inactive call.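 The calls were made as follows: active = median signal gain over dofetilide-blocked control wells reaching their mean plus 3 SD, so readout 1 at least 0; inactive = the rest.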

This is an account of results in PubChem BioAssay AID1835 (Johns Hopkins Ion Channel Center, 2009).

In the experiment the target is Voltage-gated inwardly rectifying potassium channel KCNH2 (Homo sapiens) (UniProt Q12809). As to the kind of experiment: modulators restoring hERG flux under dofetilide – cell-based, thallium flux, duplicate retest, dofetilide IC70, confirmation (AID 1835). As to conditions: hERG cell line, FluxOR thallium flux, dofetilide-blocked; at 10 µM; active compounds read high.
Chain of Voltage-gated inwardly rectifying potassium channel KCNH2 (Homo sapiens) (Q12809 whole entry, looked up): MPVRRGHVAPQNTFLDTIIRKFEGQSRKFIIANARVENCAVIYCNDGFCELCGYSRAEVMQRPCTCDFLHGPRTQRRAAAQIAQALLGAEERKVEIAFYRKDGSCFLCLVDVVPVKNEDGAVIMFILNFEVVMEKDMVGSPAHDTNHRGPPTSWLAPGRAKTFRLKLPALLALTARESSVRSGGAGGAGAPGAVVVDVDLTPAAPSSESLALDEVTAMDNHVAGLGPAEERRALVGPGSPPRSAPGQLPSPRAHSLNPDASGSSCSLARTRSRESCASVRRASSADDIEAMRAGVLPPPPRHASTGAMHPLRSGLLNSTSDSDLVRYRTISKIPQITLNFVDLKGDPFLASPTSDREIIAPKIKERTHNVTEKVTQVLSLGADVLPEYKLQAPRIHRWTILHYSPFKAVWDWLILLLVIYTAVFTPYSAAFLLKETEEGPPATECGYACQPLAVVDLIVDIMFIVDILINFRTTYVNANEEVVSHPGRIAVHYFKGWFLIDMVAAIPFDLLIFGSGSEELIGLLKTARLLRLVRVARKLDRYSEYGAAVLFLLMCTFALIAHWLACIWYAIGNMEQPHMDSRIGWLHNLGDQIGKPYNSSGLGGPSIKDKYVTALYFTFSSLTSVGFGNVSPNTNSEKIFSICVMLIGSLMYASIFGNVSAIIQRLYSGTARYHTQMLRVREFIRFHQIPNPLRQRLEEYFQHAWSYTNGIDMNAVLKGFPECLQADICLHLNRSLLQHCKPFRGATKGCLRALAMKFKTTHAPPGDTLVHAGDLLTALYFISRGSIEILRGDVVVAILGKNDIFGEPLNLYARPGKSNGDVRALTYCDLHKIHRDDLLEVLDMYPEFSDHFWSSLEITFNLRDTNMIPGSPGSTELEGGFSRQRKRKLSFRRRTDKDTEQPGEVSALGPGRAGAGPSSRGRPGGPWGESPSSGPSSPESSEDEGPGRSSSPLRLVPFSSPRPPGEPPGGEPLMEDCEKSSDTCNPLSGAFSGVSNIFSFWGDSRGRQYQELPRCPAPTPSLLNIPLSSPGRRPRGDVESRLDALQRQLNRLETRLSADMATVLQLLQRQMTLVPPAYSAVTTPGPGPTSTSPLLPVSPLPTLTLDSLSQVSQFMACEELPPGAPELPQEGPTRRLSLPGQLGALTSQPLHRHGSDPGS
Regarding `CC(C)C(=O)N(c1ccc(F)cc1)C1C=CS(=O)(=O)C1` (stereo unspecified), the activity increase over dofetilide control, less the hit threshold was -20%.

Take `C/C(=N\NC(N)=S)c1cccnc1`: the activity increase over dofetilide control, less the hit threshold was -8%.

Regarding `Cc1nn(C)c(C(=O)NC(=S)Nc2ccccc2Br)c1Cl`, the activity increase over dofetilide control, less the hit threshold was 27% (active).

Consider `CCCCC(=O)Nc1cccc(C(=O)Nc2ccccc2C(=O)O)c1`, for which the activity increase over dofetilide control, less the hit threshold is -3%.

Take `COc1cccc(-c2nnc(Nc3nc4c(F)cccc4s3)o2)c1`: the activity increase over dofetilide control, less the hit threshold is 9% (active).

On to `Cc1ccc2cc(CCNC(=O)C(=O)c3c(C)[nH]c4ccccc34)c(=O)[nH]c2c1`, for which the activity increase over dofetilide control, less the hit threshold is -20%.

`COc1ccc(OCC(=O)NNC(=O)C(=O)Nc2cc(OC)ccc2OC)cc1`: the activity increase over dofetilide control, less the hit threshold is 8% (active).

Consider `Cc1ccc(-c2csc3nc[nH]c(=S)c23)cc1C`, for which the activity increase over dofetilide control, less the hit threshold is 36% (active).

In the case of `O=C(NN1C(=O)C2C(c3ccccc3)C=CC(c3ccccc3)C2C1=O)c1cccc(Br)c1` (stereo unspecified), the activity increase over dofetilide control, less the hit threshold was -54%.

As for `O=c1c2cc(Cl)ccc2nc(-c2ccc(Cl)c(Cl)c2)n1O`, the activity increase over dofetilide control, less the hit threshold was 124% (active).

In the case of `Cc1ccccc1OCC(=O)NNC(=O)c1ccc2c(=O)n3c(nc2c1)CCC3`, the activity increase over dofetilide control, less the hit threshold was -21%.

`Cc1nc(-c2ccccc2)cn(O)c1=O`: the activity increase over dofetilide control, less the hit threshold was 16% (active).

As for `O=C1OC(/C=C/c2ccc(Cl)cc2Cl)=NC/1=C\c1cccs1`, the activity increase over dofetilide control, less the hit threshold is -7%.

For the molecule `Cc1ccc2c(CN3CCOCC3)cc(=O)oc2c1`, the activity increase over dofetilide control, less the hit threshold was -14%.

Turning to `Cc1csc(NC(=O)C2C3C=CC(C3)C2C(=O)O)n1` (stereo unspecified), the activity increase over dofetilide control, less the hit threshold was -19%.

For `O=S(=O)(NC(=S)NC1CCCCC1)c1ccc(Br)cc1`, the activity increase over dofetilide control, less the hit threshold is 12% (active).

Take `C=CCN(CC=C)C(=S)NC(=O)c1ccc(OC)cc1`: the activity increase over dofetilide control, less the hit threshold is 23% (active).

On to `COc1ccccc1C(=O)NNC(=O)C(=O)Nc1ccc(C)c(Cl)c1`, for which the activity increase over dofetilide control, less the hit threshold was 99% (active).

For the molecule `CCCn1c(O)c(N=NC(=O)c2ccco2)c2ccccc21`, the activity increase over dofetilide control, less the hit threshold is 17% (active).

Regarding `O=C(NC(=S)NCc1ccccc1)c1ccc(Br)o1`, the activity increase over dofetilide control, less the hit threshold was 91% (active).

With `Cc1cccc(C(=O)CC(=O)c2cc(Cl)ccc2O)c1`, the activity increase over dofetilide control, less the hit threshold was -7%.

Turning to `C/C(=N\Nc1nc2ccccc2nc1C)c1ccccc1O`, the activity increase over dofetilide control, less the hit threshold is 10% (active).

`CC(=O)c1c(N)[nH]c(-c2ccccc2)nc1=S`: the activity increase over dofetilide control, less the hit threshold is 1% (active).

In the case of `CSc1ccc(C2NN=C(c3ccccc3)S2)cc1` (stereo unspecified), the activity increase over dofetilide control, less the hit threshold is -11%.

Consider `CN1C(=O)C2(OCC(C)([N+](=O)[O-])CO2)c2ccccc21` (stereo unspecified), for which the activity increase over dofetilide control, less the hit threshold is -7%.

For the molecule `CC(C)OC(=O)N(C)c1ccc(C(O)(C(F)(F)F)C(F)(F)F)cc1`, the activity increase over dofetilide control, less the hit threshold was -8%.

Regarding `CCOC(=O)CC(=O)CSc1nc2c(C)c(C)ccc2cc1C`, the activity increase over dofetilide control, less the hit threshold is -7%.

As for `COc1cc(S(=O)(=O)n2cnc(C)c2)ccc1Cl`, the activity increase over dofetilide control, less the hit threshold is -20%.

Take `COc1ccc(NC(=O)C(=O)NNC(=O)COc2ccc(OC)cc2)cc1`: the activity increase over dofetilide control, less the hit threshold is -12%.

For the molecule `CC(NC(=O)c1ccc(F)cc1)c1ccc2c(c1)CCCC2` (stereo unspecified), the activity increase over dofetilide control, less the hit threshold was -12%.

In the case of `Cc1ccc(/C=N/NC(=O)c2cc(-c3ccncc3)nc3ccccc23)o1`, the activity increase over dofetilide control, less the hit threshold is -22%.

As to `Cc1ccc(-c2n[nH]c(=S)nc2-c2ccc(C)cc2)cc1`, the activity increase over dofetilide control, less the hit threshold is 13% (active).

On to `O=C(CN1CCN(c2ccccc2O)CC1)NC(=O)NCc1ccco1`, for which the activity increase over dofetilide control, less the hit threshold is -17%.

As to `Cc1ccc2[nH]c(C(=O)O)c(-c3ccccc3)c2c1`, the activity increase over dofetilide control, less the hit threshold was -16%.

With `COc1ccc(OCC(=O)Nc2c3c(nn2-c2ccc(OC)cc2)CS(=O)(=O)C3)cc1`, the activity increase over dofetilide control, less the hit threshold was -18%.

Regarding `Cc1nn(Cc2ccccc2)c2c1C(c1cccnc1)C(C#N)=C(N)O2` (stereo unspecified), the activity increase over dofetilide control, less the hit threshold is -6%.

`CC(=O)c1ccc(N2CCN(C(=O)Cc3ccccc3)CC2)c(F)c1`: the activity increase over dofetilide control, less the hit threshold is -15%.

With `CCCNC(=O)CN1C(=O)NC(Cc2c[nH]c3ccccc23)C1=O` (stereo unspecified), the activity increase over dofetilide control, less the hit threshold is -22%.

On to `Cc1cc(C)n(-c2nc(NCCCN(C)C)c3c4c(sc3n2)CCCC4)n1`, for which the activity increase over dofetilide control, less the hit threshold is -10%.

`COc1ccccc1NC(=O)C1CCCN1C(=O)NCc1ccccc1` (stereo unspecified): the activity increase over dofetilide control, less the hit threshold is -21%.

Turning to `O=C(NC(=S)Nc1ccc(N2CCCCC2)cc1)c1cccs1`, the activity increase over dofetilide control, less the hit threshold is -2%.

Take `C=CCn1c(O)c(N=NC(=S)Nc2ccccc2F)c2cc(S(=O)(=O)N3CCOCC3)ccc21`: the activity increase over dofetilide control, less the hit threshold is 0%.

As to `Cc1cc(C)cc(NC(=O)CSc2nnc(CN3CCOCC3)n2C)c1`, the activity increase over dofetilide control, less the hit threshold is -13%.

As to `Cc1ccc(Nc2cc(C)nn2-c2nc(C)cc(=O)[nH]2)cc1`, the activity increase over dofetilide control, less the hit threshold is 40% (active).

Consider `CCC(C)c1ccccc1NC(=O)C(C)NCCN(C)C` (stereo unspecified), for which the activity increase over dofetilide control, less the hit threshold was -13%.

For the molecule `CCc1ccc2[nH]c(=O)c(-c3ccccc3)c(O)c2c1`, the activity increase over dofetilide control, less the hit threshold was -20%.

`CC(C)Cc1nnc(NC(=O)Cc2ccccc2[N+](=O)[O-])s1`: the activity increase over dofetilide control, less the hit threshold is -5%.

Turning to `COc1ccc(CN2CCn3ncc(C(=O)Nc4ccccc4)c3C2=O)cc1`, the activity increase over dofetilide control, less the hit threshold was -16%.

As to `Cc1cccc(N=Cc2cc(Br)cc(Cl)c2O)c1`, the activity increase over dofetilide control, less the hit threshold was 5% (active).

On to `Cc1nc2ccc(C(=O)O)cc2[nH]1`, for which the activity increase over dofetilide control, less the hit threshold is -12%.

Turning to `COc1ccc(NC(=O)CC23CC4CC(CC(C4)C2)C3)cn1`, the activity increase over dofetilide control, less the hit threshold was -17%.

Consider `Cc1ccc(-c2nc(CSCC(=O)N3CCOCC3)c(C)o2)cc1`, for which the activity increase over dofetilide control, less the hit threshold is -9%.

Regarding `CC(C)(C)c1ccc(/C=C/C(=O)N2CCCCC2)cc1`, the activity increase over dofetilide control, less the hit threshold is 5% (active).

On to `O=C(O)/C=C/c1cn(-c2ccccc2)nc1-c1ccc(-c2ccc([N+](=O)[O-])cc2)o1`, for which the activity increase over dofetilide control, less the hit threshold is 27% (active).

Regarding `COc1ccc(C(=O)NC(=S)N2CCC(C)CC2)cc1`, the activity increase over dofetilide control, less the hit threshold is -11%.

For the molecule `Cc1ccc(-n2ccc(=O)c(C(=O)Nc3ccc(S(=O)(=O)Nc4nccs4)cc3)n2)cc1`, the activity increase over dofetilide control, less the hit threshold is -3%.

For `Cc1cc(C)cc(-n2ncc3c2CCCC3NC(=O)c2csnn2)c1` (stereo unspecified), the activity increase over dofetilide control, less the hit threshold was 58% (active).

`O=C(NC(=S)N(CCO)Cc1ccccc1)c1cc(Br)ccc1Cl`: the activity increase over dofetilide control, less the hit threshold was 7% (active).

Consider `Cc1ccc(/C=N/NC(=O)c2cc3ccccc3cc2O)o1`, for which the activity increase over dofetilide control, less the hit threshold was 37% (active).

For the molecule `O=C(Cn1nnc(-c2cccc(C(F)(F)F)c2)n1)N1CCCCCC1`, the activity increase over dofetilide control, less the hit threshold was -8%.

`O=c1oc2ccccc2c(NC2CCCCC2)c1NS(=O)(=O)c1ccc(Cl)cc1`: the activity increase over dofetilide control, less the hit threshold was -6%.

In the case of `COC(=O)c1ccc(NC(=O)COC(=O)C2CC(=O)N(Cc3ccccc3)C2)cc1` (stereo unspecified), the activity increase over dofetilide control, less the hit threshold is -29%.

Consider `CCC(NS(=O)(=O)c1cn(C)nc1C)c1ccccc1` (stereo unspecified), for which the activity increase over dofetilide control, less the hit threshold was -8%.

As to `Cc1cccc(C(=O)NC(=S)N(C)C2CCCCC2)c1`, the activity increase over dofetilide control, less the hit threshold is 21% (active).

As for `O=[N+]([O-])c1cccc(/C=C/c2nc(C=Nc3ccccc3)c(O)o2)c1`, the activity increase over dofetilide control, less the hit threshold is -13%.

For `C/C(=N\NC(=O)COc1ccc(C)cc1C(C)C)c1ccc(-n2ccnc2)cc1`, the activity increase over dofetilide control, less the hit threshold was 6% (active).

With `COC(=O)c1ccnc(/C=N/O)c1`, the activity increase over dofetilide control, less the hit threshold is -13%.

With `CCOC(=O)C1=C(O)/C(=C/c2ccc(OCC(=O)O)c(OC)c2)SC1=Nc1ccc(OCC)cc1`, the activity increase over dofetilide control, less the hit threshold is -9%.

`O=c1c2ccccc2nc(-c2cccc(Cl)c2)n1O`: the activity increase over dofetilide control, less the hit threshold is 39% (active).

As for `Cc1cc(C(=O)CCC(=O)NC(C)c2ccc(S(N)(=O)=O)cc2)c(C)s1` (stereo unspecified), the activity increase over dofetilide control, less the hit threshold was -15%.

`CC(C)OC(=O)C1CC(C)(O)C(=O)C(C(=O)OC(C)C)C1c1ccc([N+](=O)[O-])cc1` (stereo unspecified): the activity increase over dofetilide control, less the hit threshold was -22%.
